Source: PubChem
aDG glyco up: activators of alpha-DG glycosylation, primary screen, uHTS, Pro5-aDG cells, AlphaScreen | activation, % at 10 µM | hit rate 0.22% among 360,000 | alpha-DG glycosylation AlphaScreen (IIH6); 0% Pro5, 100% B10-LARGE cell signal;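 active = activation of at least 8% versus controls, or a plate z-score of at least 8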;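 also: Pro5 are CHO cells carrying HIG-tagged alpha-DG that lacks glycosylation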
FAS TE block: FAS thioesterase domain inhibitors, primary screen, biochemical, fluorescence intensity, uHTS; recombinant FAS-TE, OMFH fluorogenic substrate, fluorescence endpoint; inhibition, % at 15 µM; hit rate 0.67% among 360,000; Fatty acid synthase (Homo sapiens), P49327;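 active = compounds whose normalised, plate-corrected inhibition of enzyme fluorescence in the single-dose primary screen is 50% or more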
ADAM17 inh: ADAM17 inhibitors, primary screen, biochemical, QFRET; AID 720648, 2013; inhibition, % at 6.95 µM; recombinant ADAM17, EDANS/DABCYL FRET peptide cleavage; Disintegrin and metalloproteinase domain-containing protein 17 (Homo sapiens), P78536; hit rate 0.83% among 370,000;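 active = inhibition above the mean of compounds lying between control limits plus 3 SD, set per campaign, cut at about 8.5% in these data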
ADAM10 inh: human ADAM10 inhibitors, primary screen, biochemical, QFRET, HTS; recombinant ADAM10, EDANS/DABCYL FRET peptide cleavage, 3 h; inhibition, % at 7 µM; hit rate 0.62% among 370,000; AID 720582, 2013;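 active = inhibition above a per-campaign cutoff equal to the mean of compounds falling between control-based bounds plus 3 SD, cut at about 20% in these data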
Target sequence (O14672 214-748 limits assumed): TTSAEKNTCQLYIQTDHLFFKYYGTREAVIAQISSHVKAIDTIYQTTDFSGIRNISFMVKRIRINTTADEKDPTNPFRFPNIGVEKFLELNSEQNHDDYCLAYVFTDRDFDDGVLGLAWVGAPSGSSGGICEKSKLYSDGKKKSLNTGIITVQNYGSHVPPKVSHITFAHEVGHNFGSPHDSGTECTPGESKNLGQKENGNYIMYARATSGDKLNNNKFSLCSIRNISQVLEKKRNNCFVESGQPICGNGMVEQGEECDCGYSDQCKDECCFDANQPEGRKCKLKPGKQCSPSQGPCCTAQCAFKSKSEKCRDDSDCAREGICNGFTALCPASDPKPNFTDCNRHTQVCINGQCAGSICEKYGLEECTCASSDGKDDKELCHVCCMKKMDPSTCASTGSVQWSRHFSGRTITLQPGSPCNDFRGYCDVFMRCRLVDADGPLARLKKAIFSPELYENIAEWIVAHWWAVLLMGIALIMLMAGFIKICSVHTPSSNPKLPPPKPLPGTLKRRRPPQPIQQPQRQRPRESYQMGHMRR
GRIN3A LBD mod: binders of NR3A ligand-binding domain, primary screen, biophysical, differential scanning fluorimetry, uHTS. Glutamate receptor ionotropic, NMDA 3A (GRIN3A) ligand-binding domain. Tm shift relative to glycine control, % at 25 µM. hit rate 2.5% among 340,000. AID 1259313, 2017. NR3A LBD differential scanning fluorimetry, Tm shift; 0% = protein alone, 100% = glycine-bound protein;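 active = melting temperature shift of at least 10% of the positive control shift, at one fixed dose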
FAS-TE inh conf: FAS thioesterase domain inhibitors, confirmation, biochemical, fluorescence intensity, single concentration | shares compounds with FAS TE block | recombinant FAS-TE, OMFH fluorogenic substrate | inhibition, % at 15 µM | hit rate 45% among 2,300 | AID 624325, 2012;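 active = compounds inhibiting the enzyme by at least 50% at 15 µM in any one of the replicates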
Of the large screens only hits and unclear results are named; the others gave an inactive call (follow-up assays come after a bar, where shown). Sampled rows, rich in hits. Any-hit rate of the full collection: about 4%.

O=C(N/N=C/c1coc2ccc(Cl)cc2c1=O)c1ccc(O)cc1	FAS TE block 65 | FAS-TE inh conf 37
COc1ccc(/C=C(/NC(=O)c2ccccc2)C(=O)N2CCCC2)cc1OC	none
O=C1N=c2ccccc2=C1c1sc(NS(=O)(=O)c2ccccc2)nc1O	none
CCc1ccccc1-n1c(SCC(=O)c2c(N)n(C3CC3)c(=O)[nH]c2=O)nnc1N1CCOCC1	none
O=C(NCCN1CCOCC1)c1cc(=O)[nH]c2ccc(Br)cc12	none
CC(C)(C)c1nc2scc(-c3cccs3)c2c(=O)o1	FAS TE block 58 | FAS-TE inh conf 56
O=C(Cn1cnc([N+](=O)[O-])n1)N/N=C/c1cc(Cl)ccc1O	FAS TE block 79 | FAS-TE inh conf 88
COc1cccc(C2c3c(C)nn(-c4ccc([N+](=O)[O-])cc4)c3N=C3C(=O)Nc4ccccc4N32)c1 (configuration not stated)	FAS TE block 72 | FAS-TE inh conf inactive
O=S(=O)(c1ccc(Cl)cc1)N1CCCC(c2nc(-c3ccc(F)cc3)no2)C1 (configuration not stated)	FAS TE block 64 | FAS-TE inh conf 46
N#Cc1cc(-c2ccc(Cl)cc2)cn(Cc2c(Cl)cccc2Cl)c1=O	FAS TE block 62 | FAS-TE inh conf inactive
CC1CCN(C(=O)c2ccc3c(Cl)c4c(nc3c2)CCCC4)CC1	FAS TE block 71 | FAS-TE inh conf 78
COc1ccc(C(C(=O)NC2CCCC2)N(C(=O)c2snc(-c3ccc(F)cc3)c2N)c2ccc(OC)cc2)cc1 (configuration not stated)	FAS TE block 59 | FAS-TE inh conf inactive
CCCNC(=O)c1ccc2c(c1)nc(C)n2-c1cccc(C)c1	none
CC(=O)c1cccc(-c2ccnc3c2CC(C(=O)Nc2cccc(OC(F)(F)F)c2)O3)c1 (configuration not stated)	FAS TE block 54 (no result: GRIN3A LBD mod) | FAS-TE inh conf 57
COc1ccc(/C=C/C(=O)OCC(=O)c2c(C)[nH]c3ccccc23)cc1OC	none
CCOC(=O)c1ccc(Nc2nc(N3CCOCC3)nc(N3CCOCC3)n2)cc1	FAS TE block 51 | FAS-TE inh conf inactive
COc1ccccc1NC(=O)N1CCCC1C(=O)NC12CC3CC(CC(C3)C1)C2 (configuration not stated)	none
O=C(O)c1c[nH]c2nccnc12	none (no result: GRIN3A LBD mod)
O=C1Nc2cc(Cl)c(Cl)cc2N(O)N1c1ccc(Cl)c(Cl)c1	FAS TE block 62 | FAS-TE inh conf 67
COc1ccc(NC(=O)COC(=O)c2c3c(nc4ccccc24)CCCC3)cc1	none
O=[N+]([O-])c1cccc(NC(=S)N2CCc3ccccc3C2)c1	FAS TE block 51 | FAS-TE inh conf 23
O=C(OCc1cn([C@@H]2CN(CC3CCCCC3)[C@@H](c3ccccc3)C[C@H]2O)nn1)c1ccccc1	none (no result: GRIN3A LBD mod)
COc1ccc(Br)cc1CN(C)C(C)C(=O)Nc1cc([N+](=O)[O-])ccc1OC (configuration not stated)	FAS TE block 54 | FAS-TE inh conf inactive
CCCC(=O)Oc1ccc(-c2nccc(C(OC)OC)n2)cc1	none
COc1ccc(-c2csc3nc(-c4ccccc4OC)oc(=O)c23)cc1	FAS TE block 63 | FAS-TE inh conf inactive
Cc1ccc(S(=O)(=O)N2CCN(c3ncnc4scc(-c5ccccc5)c34)CC2)cc1	FAS TE block 52 | FAS-TE inh conf inactive
O=C1CCN(CCCN2CCC(=O)NC2=S)C(=S)N1	none (no result: GRIN3A LBD mod)
CCOc1ccc(NC(=O)CSc2nnc(C3CC3)n2C)cc1	none
COc1cc(Cl)ccc1OCc1cc(C(=O)N2C[C@@H]3CCC[C@H]2C3)no1	none
CC(=O)Nc1ccc2ccccc2c1	none (no result: ADAM17 inh, ADAM10 inh)
CCCCCCC12C(=Cc3cc4c(cc31)OCCO4)c1cc(OC)c(OC)cc1C(CC(=O)NC1CCCCC1)N2C(=O)OC (configuration not stated)	none (no result: aDG glyco up, FAS TE block, GRIN3A LBD mod)
CCOCCCn1c(=NC(=O)c2ccco2)c(C(=O)OCC)cc2c(=O)n3cccc(C)c3nc21	FAS TE block 67 | FAS-TE inh conf inactive
COc1ccc(-n2c(SCc3ccc([N+](=O)[O-])cc3)nnc2-c2ccccc2)cc1	FAS TE block 56 | FAS-TE inh conf 51
O=C(Nc1ccc(Br)cc1)c1cccc(-n2cnnn2)c1	FAS TE block 52, GRIN3A LBD mod 39 | FAS-TE inh conf 31
Cc1cccc(C)c1OC1(c2ccccc2)OC(=O)c2ccccc21 (configuration not stated)	none
Cc1ccc([N+](=O)[O-])cc1NC(=O)CNC1CCCCC1	none
CN(C)CCC(c1ccccc1)c1ccccn1 (configuration not stated)	none
O=C(NCCNCc1cccs1)c1ccccc1F	none
S=C(NCc1ccncc1)Nc1ccc(Cl)c(Cl)c1	none
O=C(/C=C/c1cccc([N+](=O)[O-])c1)NCc1ccc2c(c1)OCO2	FAS TE block 68 | FAS-TE inh conf 82
O=C(CCCSCCCC(=O)NN=Cc1ccccc1)NN=Cc1ccccc1	none
Cc1nc(Sc2ccc(Cl)cc2)c(C#N)c(C)c1[N+](=O)[O-]	FAS TE block 64 | FAS-TE inh conf inactive
COc1ccccc1NS(=O)(=O)c1ccc(N/N=C/C=C/c2ccccc2[N+](=O)[O-])c([N+](=O)[O-])c1	FAS TE block 61 | FAS-TE inh conf inactive
Cc1cccc(NC(=O)CCC(=O)N/N=C/c2cc([N+](=O)[O-])ccc2O)c1	none
COc1ccc([C@@H]2[C@@H]3C(=O)N(C(C)(C)C)C(=O)[C@@H]3[C@]3(CC(C)C)C(=O)N(c4ccc(C(F)(F)F)cc4)C(=O)N23)cc1	FAS TE block 67 | FAS-TE inh conf inactive
Cc1c(Cl)c(=O)oc2cc(OCC(=O)NCc3cccs3)ccc12	FAS TE block 57 | FAS-TE inh conf inactive
O=C1c2ccccc2S(=O)(=O)c2cc(C(=O)N3CCN(c4c(Cl)cncc4Cl)CC3)ccc21	FAS TE block 62 | FAS-TE inh conf inactive
COc1ccc(OC)c(/C=C2\N=C(c3ccccc3)OC2=O)c1	FAS TE block 61 | FAS-TE inh conf inactive
O=C(CCC(=O)Nc1ccc(F)cc1)N/N=C/c1cc([N+](=O)[O-])ccc1O	FAS TE block 56 | FAS-TE inh conf 65
COc1cc(C(=O)Oc2ccccc2/C=N/NC(=O)c2ccc(Cl)cc2)cc(OC)c1OC	FAS TE block 54 | FAS-TE inh conf inactive
